Data taken from the supplement of paper PMC12636033.
± gives the standard deviation of the averaged measurements. Whole data set: some 33,000 sequences, median “E-score (rank enrichment, -0.5 to 0.5)” near -0.0075, cut for the highest 2% near 0.23. Shown is part of a subset that was picked to be rich in the highest values.

These sequences were tested on WT Max(13-93) synthetic (M65Nle) (assay: PBM 8-mer E-score (E-score (rank enrichment, -0.5 to 0.5)); higher = stronger preferential binding).
Procedure: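 Protein binding microarray (universal PBM chip covering all 10-mers in fixed probe flanks) with chemically synthesized human Max(13-93) bHLH-LZ analogs (not full-length Max) bearing noncanonical residues (hArg, Tha, Aib, Nle at 65) and aromatic Cys staples. Read-out per 8-mer (and its reverse complement): E-score (rank-based enrichment, -0.5 to 0.5) and Z-score of median probe intensity.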

Sequence	PBM 8-mer E-score
ACGCGCGA	0.114 ± 0.066
TAAAATGA	0.153 ± 0.019
AATATTAC	0.228 ± 0.029
ACGTGATA	0.373 ± 0.04
AAAGATAC	0.00254 ± 0.17
GTTTTAAA	0.0916 ± 0.047
CATCTCAA	0.104 ± 0.017
CGATAACG	-0.0133 ± 0.18
AACGTGGC	0.218 ± 0.022
ACGACATG	0.0526 ± 0.047
CTCGAATA	-0.174 ± 0.064
ATGACAAG	0.119 ± 0.12
AGCTCGAT	-0.0955 ± 0.12
AAGTGGAG	0.0727 ± 0.049
GACAATTA	-0.0274 ± 0.019
AAAACACG	0.193 ± 0.049
ACCACCTC	0.0118 ± 0.00067
AAAAATAC	0.2 ± 0.033
GCGTGGTA	0.215 ± 0.12
AGATGTAA	0.114 ± 0.043
GGAGTGCC	-0.11 ± 0.012
ATGTTTTA	0.102 ± 0.043
CGGATGAC	0.00616 ± 0.15
GACATTAC	0.0651 ± 0.0097

Sequence	PBM 8-mer E-score
ACAACGTG	0.255 ± 0.089
CTAAACCC	0.00702 ± 0.049
CTGTAATA	0.0153 ± 0.064
GTATAAGA	0.176 ± 0.037
GCTGCAGA	-0.00761 ± 0.073
ATAACACC	0.106 ± 0.076
CAGCATGA	0.128 ± 0.022
ACGTTGTC	0.232 ± 0.011
ACAAAGAT	0.0862 ± 0.049
AACCCGCC	-0.0368 ± 0.068
ACCATGAT	0.136 ± 0.019
CCGTGGGC	-0.129 ± 0.18
AGTTGCTC	-0.143 ± 0.047
TCATTGCA	0.0909 ± 0.036
CACTTCTC	0.0461 ± 0.0024
GCCCCGAC	-0.0997 ± 0.092
TATGTCAA	0.287 ± 0.054
AAAGACAA	0.2 ± 0.078
CCAGCCCA	-0.176 ± 0.14
ATCACGCG	0.262 ± 0.0089
CATAACCA	0.165 ± 0.033
AACAGTTG	-0.0604 ± 0.064
TTATTGAA	0.254 ± 0.0091
ACATGCGT	0.313 ± 0.081

Sequence	PBM 8-mer E-score
GCCCCGCC	0.172 ± 0.053
GTATAAAC	0.097 ± 0.035
ATGTGAAA	0.271 ± 0.12
ATTGCCTC	0.0622 ± 0.064
ACTGCATA	0.0165 ± 0.043
ACACGTAT	0.192 ± 0.027
CGGGTACG	-0.133 ± 0.043
CGATCGAG	-0.26 ± 0.069
GGTTAGGA	0.0556 ± 0.043
CAAACATA	0.143 ± 0.12
TAACTATA	0.259 ± 0.13
AGGACGGC	-0.0864 ± 0.17
ATGCCACG	0.259 ± 0.059
GATTCATA	-0.0144 ± 0.0027
ACATGATG	0.0731 ± 0.012
ACATACGA	0.237 ± 0.015
GCGTTCGA	-0.0763 ± 0.0099
TTGGACAA	0.137 ± 0.038
TAAATACA	0.248 ± 0.0097
CGTTTTGA	-0.0368 ± 0.12
ACACACGT	0.295 ± 0.028
AAAACACA	0.128 ± 0.02
ATATGACA	0.263 ± 0.014
CGCAATAG	-0.129 ± 0.02

Sequence	PBM 8-mer E-score
CACATGCA	0.305 ± 0.031
AATGTGGC	0.0312 ± 0.0053
GTCAGCTA	-0.148 ± 0.085
GATGGTTA	0.0493 ± 0.12
CCAGGACC	-0.162 ± 0.086
AGCTAACT	-0.0391 ± 0.11
ATGTGCAA	0.203 ± 0.06
ACAGCAGT	-0.155 ± 0.016
AAATGGGC	-0.1 ± 0.011
ACATGGGA	0.135 ± 0.03
CTGTTATA	0.055 ± 0.085
CCCTTTGC	-0.0228 ± 0.044
ATGCAACA	0.229 ± 0.099
GATGTGCA	0.052 ± 0.059
CGCGTGTC	0.232 ± 0.011
CCATGCGC	0.153 ± 0.069
AACATACT	0.0867 ± 0.12
ACTCTGAA	-0.0606 ± 0.013
ACCTATTG	0.157 ± 0.01
AGTTATTG	0.127 ± 0.066
AATGCGCC	-0.0607 ± 0.1
AAAAAATA	0.246 ± 0.022
